Reference: PubChem BioAssay AID504850 (National Center for Advancing Translational Sciences (NCATS), 2011)
Hit rate of the full screen: of about 2,300 compounds, about 1,200 (52%) were called active. Inconclusive results (about 34%) are left out. Calls come from the whole dose curve; as a rule, active = well fitted inhibition curve with a large enough effect; inconclusive = small, poorly fitted or top-dose-only effect, or effect the other way; inactive = no such curve, though single readings can be large or run the other way. So high a share suggests a set chosen from earlier hits. The list shows a part of the results.

Experiment: Confirmation screen for delayed death inhibitors of the malarial parasite plastid, 48 hour incubation; note: nearly all actives have a fitted effect of over 65% in size
Settings: P. falciparum-infected erythrocytes, luciferase growth; series mostly up to 28.7 µM; activity change, negative = inhibition: at the top concentration
Method in brief: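 Single-generation (48 h, 37 C) exposure of integrated firefly luciferase-reporter P. falciparum in red cells, 0.1% parasitemia at 2% hematocrit, Albumax-supplemented RPMI. Falling luciferase signal marks parasite growth inhibition.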
% is set by controls: 0 for no effect and ±100 for the full control effect; potency is the fitted concentration of half-maximal effect.

SMILES | Potency | activity change, negative = inhibition
COC(=O)c1cc(NC(=O)CN2CCc3cc4c(cc3C2)OCCCO4)cc(C(=O)OC)c1 | 12.6 µM (active) | 
CCCN1CCc2c(sc3nc(SCC)n(-c4ccc(OC)cc4)c(=O)c23)C1 | 1.26 µM (active) | 
CC(C)(C)NC(=O)[C@H]1CN(Cc2cccnc2)CCN1C[C@@H](O)C[C@@H](Cc1ccccc1)C(=O)N[C@H]1c2ccccc2C[C@H]1O | 7.94 µM (active) | 
Cc1ccccc1-c1nnc(NC(=O)c2ccc(N3C(=O)CCC3=O)cc2)s1 | 14.1 µM (active) | 
CCCC(=O)NC(c1ccccc1)c1c(O)ccc2ccccc12 (stereo not given) | 7.08 µM (active) | 
CC(C)N1CCC2(CC1)N=C(c1ccc3c(c1)OCO3)CC(c1cc(Cl)ccc1O)N2 (stereo not given) | 2.82 µM (active) | 
O=[N+]([O-])c1cccc(/C=C/c2nc[nH]c2[N+](=O)[O-])c1 | 7.94 µM (active) | 
CN1C(=O)C(C)(C)c2cc(S(=O)(=O)NCC3CCC(C(=O)NCc4ccc(F)cc4)CC3)ccc21 (stereo not given) | 15.8 µM (active) | 
O=c1[nH]c(C(F)(F)F)nc2ccc3ccccc3c12 |  | -8.91% (inactive)
CCN1CCN(c2ncnc3c2c(-c2ccccc2)cn3-c2ccc(F)cc2)CC1 | 12.6 µM (active) | 
CC(C)(C)OC(=O)NCCCCCNC(=O)c1[nH]cnc1C(=O)Nc1nccs1 | 10 µM (active) | 
Cc1cccc(N2CCN(C(=O)C3CCN(c4ncnc5c4nc4n5CCCCC4)CC3)CC2)c1C | 14.1 µM (active) | 
CC(=O)N1CN(C2CCCC2)Cc2c1sc1c2CCCC1 | 14.1 µM (active) | 
CN(C)c1ccc(CNc2ncnc3sccc23)cc1 |  | -16% (inactive)
O=C(COc1ccccc1Cl)NC(=S)N1CCc2ccccc21 | 12.6 µM (active) | 
O=C(c1ccc([N+](=O)[O-])cc1)n1nc(-c2ccccc2)nc1NCc1ccc(F)cc1 |  | -27.9% (inactive)
NC1=NC[C@@H](Cc2ccc(O)cc2)N1CCc1cccc(F)c1 | 10 µM (active) | 
O=C(c1ccccc1)N1CCCC(c2ccc(Cl)cc2)=N1 | 15.8 µM (active) | 
Cc1ccc(C2C3=C(CC(C)(C)CC3=O)N=C3c4ccccc4C(=O)C32)cc1 (stereo not given) | 8.91 µM (active) | 
Cc1cc[n+]2cc(-c3cccc([N+](=O)[O-])c3)c(-c3cccc([N+](=O)[O-])c3)cc2c1 | 0.631 µM (active) | 
O=C(COc1cc2oc(=O)c3c(c2cc1Cl)CCC3)NCC(O)c1ccccc1 (stereo not given) | 11.2 µM (active) | 
COc1ccccc1-c1cc(C(=O)N/N=C/c2cccs2)c2ccccc2n1 | 5.62 µM (active) | 
Cc1nn(-c2ccccc2)c(N2CCCC2)c1/C=N/NC(=S)Nc1ccccc1F | 12.6 µM (active) | 

SMILES | Potency | activity change, negative = inhibition
COc1ccc2c(c1OC)C(=O)N1N=C(c3ccccc3)CC21 (stereo not given) | 5.01 µM (active) | 
CCOC(=O)c1c(C)sc2c1N(C(=O)CCl)c1cc(Cl)ccc1S2 | 3.98 µM (active) | 
CCN1CCN(c2ccc(S(=O)(=O)N3CCCCC3)cc2NC(=O)COc2cc(C)ccc2Cl)CC1 | 14.1 µM (active) | 
COc1ccc(CCNC(=O)/C(=C/c2cccnc2)NC(=O)c2ccccc2)cc1OC | 12.6 µM (active) | 
CC(C)n1nc(C(=O)Nc2cccc(S(=O)(=O)NCc3ccco3)c2)c2ccccc2c1=O | 11.2 µM (active) | 
O=C(/C=C/c1ccncc1)c1ccc2c(c1)OCCO2 | 12.6 µM (active) | 
CC[n+]1ccccc1/C=C/c1ccc(N(C)C)cc1 | 2.24 µM (active) | 
COc1ccccc1NC(=O)c1ccc(S(=O)(=O)NCc2ccco2)cc1 |  | -9.3% (inactive)
CCCOc1ccccc1/C=C1\SC(N2CCCCC2)=NC1=O | 11.2 µM (active) | 
CCOc1ccc(-n2c(N)c(-c3nc4ccccc4n3C)c3nc4ccccc4nc32)cc1 | 3.98 µM (active) | 
CC1(C)CC(=O)c2sc(NC(=O)CCS(=O)(=O)c3ccccc3)nc2C1 |  | -29.9% (inactive)
Cc1ccc(NS(=O)(=O)c2ccc(-c3cnc(C4CC4)o3)cc2)c(C)c1 | 5.01 µM (active) | 
COc1cccc(N/C(SCc2cccc([N+](=O)[O-])c2)=C(/C#N)C(N)=O)c1 |  | 0.153% (inactive)
CN(Cc1c(C(=O)N/N=C/c2cccc(O)c2)nnn1-c1nonc1N)c1ccccc1 |  | 1.84% (inactive)
COC(=O)c1ccc(Sc2nnnn2-c2ccccc2)c([N+](=O)[O-])c1 | 11.2 µM (active) | 
CC1S/C(=N/N=C/c2ccco2)N(Cc2ccccc2)C1=O (stereo not given) |  | -10.7% (inactive)
CCCCCCn1ccc(=N)cc1 | 7.08 µM (active) | 
COc1cc(/C=C2\COC/C(=C\c3cc(OC)c(OC)c(OC)c3)C2=O)cc(OC)c1OC | 2.82 µM (active) | 
Cc1nn(C(C)C(=O)NCCC2=CCCCC2)c(=O)c2nn(-c3ccccc3)c(C)c12 (stereo not given) | 12.6 µM (active) | 
Cc1ccc(Cl)cc1N1CCN(Cc2nc3c(c(=O)[nH]c(=O)n3C)n2CCc2ccccc2)CC1 | 7.08 µM (active) | 
COc1ccc(C)cc1NC(=O)C1CCN(S(=O)(=O)c2ccc3c(c2)NC(=O)CO3)CC1 | 12.6 µM (active) | 
CCCc1c(CC)c(=N)c2ccccc2n1C | 0.282 µM (active) | 
O=C1c2ccccc2-n2c1nc1ccccc1c2=O | 0.708 µM (active) | 

SMILES | Potency | activity change, negative = inhibition
CCCN(CCC)S(=O)(=O)c1ccc(C(=O)NCc2ccco2)cc1 | 12.6 µM (active) | 
COc1cc(/C=N/NC(=O)c2cc(-c3ccccc3OC(C)C)nc3ccccc23)ccc1O | 14.1 µM (active) | 
CCS(=O)(=O)c1nc(S(=O)(=O)c2ccc(C)cc2)c(N2CCC3(CC2)OCCO3)s1 | 12.6 µM (active) | 
C=CCNC(=O)c1onc(CSc2ccc(Cl)cc2)c1C(=O)O |  | 11.2% (inactive)
Cc1c(OC(C)C(=O)NCc2cccnc2)ccc2c3c(c(=O)oc12)CCCC3 (stereo not given) | 1.58 µM (active) | 
Cc1ccc(CNS(=O)(=O)c2ccc(C)s2)cc1 |  | 10.8% (inactive)
CCOc1ccc(CCNC(=O)COC(=O)c2ccc(C)s2)cc1OCC | 10 µM (active) | 
CCC(C)NC(=O)c1cc(Cl)c(NC(=O)C2=C(C)OCCS2)cc1OC (stereo not given) | 11.2 µM (active) | 
Nc1nnnn1/N=C/C(Br)=C/c1ccccc1 | 12.6 µM (active) | 
O=C(CSc1nnc(CNc2ccc(F)cc2)o1)c1ccccc1 |  | -19.3% (inactive)
CCS(=O)(=O)N1Cc2ccccc2CC1C(=O)Nc1cccc(OC)c1 (stereo not given) |  | -17.3% (inactive)
Cc1cccc(N(Cc2ccccc2)C(=O)CN2C(=O)NC3(CCCCC3C)C2=O)c1 (stereo not given) | 12.6 µM (active) | 
O=C(Nc1ccc(N2CCN(C(=O)c3ccccc3)CC2)cc1)c1ccc([N+](=O)[O-])o1 | 5.01 µM (active) | 
COc1ccc(-c2oc3ncn(Cc4ccco4)c(=N)c3c2-c2ccc(OC)cc2)cc1 | 7.94 µM (active) | 
CCc1noc(C)c1C(=O)NC1CC(C)(C)Cc2c1cnn2-c1ccccc1 (stereo not given) | 15.8 µM (active) | 
CC(C)(C)OC(=O)[C@H](Cc1ccccc1)NC(=O)c1nc[nH]c1C(=O)N1CCN(C(=O)OC(C)(C)C)CC1 | 12.6 µM (active) | 
O=C(Nc1ccc(O)cc1)C1CC=CCC1 (stereo not given) | 7.94 µM (active) | 
Cc1ccc(N/N=C/c2ccncc2)cc1 |  | -6.56% (inactive)
COc1cnc(-c2ccccn2)nc1N(C)c1ccccc1 | 3.55 µM (active) | 
N#Cc1cc(S(=O)(=O)c2ccccc2)c(N)[nH]c1=O |  | -20.3% (inactive)
Cc1ccc(-n2c(-c3ccc(Cl)cc3)c[n+]3c2CCC3)cc1 | 0.355 µM (active) | 
O=c1[nH]c(NCc2ccccc2)nc2c1CCC2 |  | -13.4% (inactive)
CSc1nnc2c3ccccc3n(CCc3ccccc3)c2n1 | 15.8 µM (active) | 

SMILES | Potency | activity change, negative = inhibition
C=CCN(CC=C)C(=O)C1CCN(S(=O)(=O)c2ccc(N3CCCC3=O)cc2)CC1 | 14.1 µM (active) | 
O=C1C(=O)c2ccccc2C(O)=C1C1CCC(c2ccc(Cl)cc2)CC1 (stereo not given) | 0.02 µM (active) | 
CCOC(=O)[C@H]1[C@H]2COc3cc(OC)ccc3[C@@H]2N2C(=O)N(c3ccc(Cl)cc3)C(=O)[C@@]12C | 12.6 µM (active) | 
COc1ccccc1OCC(=O)NNc1c2ccccc2nc2ccccc12 | 10 µM (active) | 
CC(C)(C)OC(=O)CNC(=O)c1[nH]cnc1C(=O)NC1CCN(C(=O)OC(C)(C)C)CC1 | 14.1 µM (active) | 
O=C(C1=C[C@@H](c2csc3ccccc23)C[C@@H](OCCCCO)O1)N1CCN(Cc2ccc3c(c2)OCO3)CC1 | 10 µM (active) | 
COc1ccc(C2c3c(ncn(CCN4CCOCC4)c3=N)Oc3ccc4ccccc4c32)cc1OC (stereo not given) | 4.47 µM (active) | 
CC(=O)O[C@@]12CO[C@@H]1C[C@H](O)[C@@]1(C)C(=O)[C@H](O)C3=C(C)[C@@H](OC(=O)C(O)[C@@H](NC(=O)OC(C)(C)C)c4ccccc4)C[C@@](O)([C@@H](OC(=O)c4ccccc4)[C@H]21)C3(C)C (stereo not given in full) | 0.141 µM (active) | 
COCCn1c(SCC(=O)Nc2ncc(Cl)c(C)c2Cl)nc2ccccc21 |  | -29.3% (inactive)
CCOC(=O)CSc1nnc(NC(=O)c2cccc([N+](=O)[O-])c2)s1 | 12.6 µM (active) | 
O=C(NCc1ccc(F)cc1)C1CCN(S(=O)(=O)c2ccc(Br)s2)CC1 | 12.6 µM (active) | 
COc1ccc(CNC(=O)c2cc(S(=O)(=O)N3CCOCC3)cn2C)cc1 |  | -18.3% (inactive)
CC(C)NC(=O)c1onc(CSc2cccc3ccccc23)c1C(=O)O |  | -31.7% (inactive)
O=C(NC1CCCN(Cc2ccc(Cl)cc2)C1)c1cnc2ccccn2c1=O (stereo not given) | 15.8 µM (active) | 
Cc1ccc(CN2CCCCC2C(=O)Nc2ccc(Oc3cccnc3)cc2)o1 (stereo not given) | 11.2 µM (active) | 
CCc1nc(SCC(=O)Nc2ccccc2OC)c2c(C)c(C)sc2n1 | 12.6 µM (active) | 
CC1C/C(=C/c2ccncc2)C(=O)/C(=C/c2ccncc2)C1 (stereo not given) | 3.98 µM (active) | 
COc1cc(/C=C/C(=O)c2ccc(Cl)s2)cc(OC)c1O | 14.1 µM (active) | 
O=C(Nc1cccc([N+](=O)[O-])c1)c1ccc2nsnc2c1 |  | -9.9% (inactive)
COc1cccc(/C=C2\SC(=O)N(CCC(=O)NC3CCS(=O)(=O)C3)C2=O)c1 (stereo not given) |  | -17.6% (inactive)
O=C(c1cccs1)N1N=C(c2ccccc2)CC1c1ccccc1O (stereo not given) | 3.55 µM (active) | 
